# Reference: the supplement of paper PMC8728848
# The entries come from a sample that favours the strongest signals as a whole.
# B1: Pbx1 (Cryptococcus neoformans) (protein)
# chain: ATTKCLVSGDQDSINNALALGGEGTTVTLCPGSVHRLNSSIIFTAPSQTLTTLGNPKDRNRAMLVVDGEDLACAIRADCKQCSHAMIRSLVIDGNRPQLLRIPKGDALIEVGNAESQTVRDCKLYEPRGWSALHFREGDERQCRFGHIVDNEIGPCGEEWDDEYDSMDETKPLWGNPRADGISLACKDSIVERNVVYDATDGAIVLFGSAGSTVKNNHVYARTRVILGGINLVDYEPWDGDYTNVKVHHNHLYALGRYFKVGIVIGPASWSDDTESVVHSASVTDNEFSGGYWGYGIVVASAKNFEVLRNKVIWDGEQGVARFSGVPGSRCPKAPENGKPTAFLINRGSAKGIFQDDFVNGEVQHIICLNPDQDPPYKPWRFRDSPEAIAAKQAENPTANSAFDSRIAEALVSYQMSLLNSMDAMTQKVEHLTNPIVDDALPFVHEHERAEADKKARQEASRKEKESGNKDVDMLNVKVEELEKSGRRLKKALDGLKSDFEGLSGRLKKSADENKPIIETIFVTSQNLLLGATSQQN
# Columns and labels:
# Assay in all cases: glycan array binding signal (z-score within array); higher = stronger binding
# Conditions in all cases: glycan notation: IUPAC condensed, linker removed
# [1] = molecular target: Fuc(a1-2)Gal(b1-3)[Fuc(a1-4)]GlcNAc(b1-2)Man(a1-3)[Fuc(a1-2)Gal(b1-3)[Fuc(a1-4)]GlcNAc(b1-2)Man(a1-3)]Man(b1-4)GlcNAc(b1-4)GlcNAc
# Summary of the method: (§1)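 The binding signal is a Z-score computed within each array. Data were drawn from 3228 arrays in the Consortium for Functional Glycomics database, restricted to those with a known protein sequence. Scores were averaged over arrays of the same protein sequence at different concentrations or buffers, and over linkers, and negative values can be taken as non-binding.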
# [2] = molecular target: Fuc(a1-2)Gal(b1-4)GlcNAc(b1-2)Man
# Summary of the method: as §1
# [3] = molecular target: Fuc(a1-2)[Gal(a1-3)]Gal(b1-4)GlcNAc(b1-2)Man
# Summary of the method: as §1
# [4] = molecular target: Fuc(a1-2)[Gal(a1-4)]Gal(b1-4)GlcNAc
# Summary of the method: as §1
# [5] = molecular target: Fuc(a1-2)[GalNAc(a1-3)]Gal(b1-4)GlcNAc(b1-6)GalNAc
# Summary of the method: as §1
# [6] = molecular target: Fuc(a1-3)[Gal(b1-4)]GlcNAc(b1-6)GalNAc
# Summary of the method: as §1
# [7] = molecular target: Gal(a1-3)Gal(b1-3)GlcNAc(b1-2)Man
# Summary of the method: as §1
# [8] = molecular target: Gal(a1-4)Gal(b1-3)GlcNAc(b1-2)Man(a1-3)[Gal(a1-4)Gal(b1-3)GlcNAc(b1-2)Man(a1-6)]Man(b1-4)GlcNAc(b1-4)GlcNAc
# Summary of the method: as §1
# [9] = molecular target: Gal(b1-3)GlcNAc(a1-3)Gal(b1-4)GlcNAc
# Summary of the method: as §1
# [10] = molecular target: Gal(b1-3)GlcNAc(b1-2)Man(a1-3)[GlcNAc(b1-4)][Gal(b1-3)GlcNAc(b1-2)Man(a1-6)]Man(b1-4)GlcNAc(b1-4)GlcNAc
# Summary of the method: as §1
# [11] = molecular target: Gal(b1-3)GlcNAc(b1-3)Gal(b1-4)Glc
# Summary of the method: as §1
# [12] = molecular target: Gal(b1-3)GlcNAc(b1-3)Gal(b1-4)GlcNAc(b1-3)Gal(b1-4)GlcNAc(b1-2)[Gal(b1-3)GlcNAc(b1-3)Gal(b1-4)GlcNAc(b1-3)Gal(b1-4)GlcNAc(b1-6)]Man(a1-6)[Gal(b1-3)GlcNAc(b1-3)Gal(b1-4)GlcNAc(b1-3)Gal(b1-4)GlcNAc(b1-2)Man(a1-3)]Man(b1-4)GlcNAc(b1-4)[Fuc(a1-6)]GlcNAc
# Summary of the method: as §1
# [13] = molecular target: Gal(b1-4)GlcNAc(b1-2)Man(a1-3)Man(b1-4)GlcNAc(b1-4)GlcNAc
# Summary of the method: as §1
# [14] = molecular target: Gal(b1-4)GlcNAc(b1-2)[Gal(b1-4)GlcNAc(b1-4)]Man(a1-3)[Gal(b1-4)GlcNAc(b1-2)[Gal(b1-4)GlcNAc(b1-6)]Man(a1-6)]Man(b1-4)GlcNAc(b1-4)GlcNAc
# Summary of the method: as §1
# [15] = molecular target: Gal(b1-4)GlcNAc(b1-3)Gal(b1-4)GlcNAc(b1-2)Man(a1-3)[Gal(b1-4)GlcNAc(b1-3)Gal(b1-4)GlcNAc(b1-2)Man(a1-6)]Man(b1-4)GlcNAc(b1-4)GlcNAc
# Summary of the method: as §1
# [16] = molecular target: Gal(b1-4)GlcNAc(b1-3)Gal(b1-4)GlcNAc(b1-3)Gal(b1-4)GlcNAc(b1-2)Man(a1-3)[Gal(b1-4)GlcNAc(b1-3)Gal(b1-4)GlcNAc(b1-3)Gal(b1-4)GlcNAc(b1-2)Man(a1-6)]Man(b1-4)GlcNAc(b1-4)GlcNAc
# Summary of the method: as §1
# [17] = molecular target: Gal(b1-4)GlcNAc(b1-3)Gal(b1-4)GlcNAc(b1-3)Gal(b1-4)GlcNAc(b1-3)Gal(b1-4)GlcNAc(b1-3)Gal(b1-4)GlcNAc(b1-2)Man(a1-3)[Gal(b1-4)GlcNAc(b1-3)Gal(b1-4)GlcNAc(b1-3)Gal(b1-4)GlcNAc(b1-3)Gal(b1-4)GlcNAc(b1-3)Gal(b1-4)GlcNAc(b1-2)Man(a1-6)]Man(b1-4)GlcNAc(b1-4)[Fuc(a1-6)]GlcNAc
# Summary of the method: as §1
# [18] = molecular target: Gal(b1-4)GlcNAc(b1-3)Gal(b1-4)GlcNAc(b1-3)Gal(b1-4)GlcNAc(b1-3)Gal(b1-4)GlcNAc(b1-3)Gal(b1-4)GlcNAc(b1-2)[Gal(b1-4)GlcNAc(b1-3)Gal(b1-4)GlcNAc(b1-3)Gal(b1-4)GlcNAc(b1-3)Gal(b1-4)GlcNAc(b1-3)Gal(b1-4)GlcNAc(b1-6)]Man(a1-6)[Gal(b1-4)GlcNAc(b1-3)Gal(b1-4)GlcNAc(b1-3)Gal(b1-4)GlcNAc(b1-3)Gal(b1-4)GlcNAc(b1-3)Gal(b1-4)GlcNAc(b1-2)Man(a1-3)]Man(b1-4)GlcNAc(b1-4)[Fuc(a1-6)]GlcNAc
# Summary of the method: as §1
# [19] = molecular target: Gal(b1-4)GlcNAc(b1-3)Gal(b1-4)GlcNAc(b1-3)Gal(b1-4)GlcNAc(b1-3)Gal(b1-4)GlcNAc(b1-3)Gal(b1-4)GlcNAc(b1-3)Gal(b1-4)GlcNAc(b1-2)Man(a1-3)[Gal(b1-4)GlcNAc(b1-3)Gal(b1-4)GlcNAc(b1-3)Gal(b1-4)GlcNAc(b1-3)Gal(b1-4)GlcNAc(b1-3)Gal(b1-4)GlcNAc(b1-3)Gal(b1-4)GlcNAc(b1-2)Man(a1-6)]Man(b1-4)GlcNAc(b1-4)GlcNAc
# Summary of the method: as §1
# [20] = molecular target: Gal(b1-4)GlcNAc(b1-3)Gal(b1-4)GlcNAc(b1-6)[Gal(b1-3)]GalNAc
# Summary of the method: as §1
# [21] = molecular target: Gal(b1-6)Gal
# Summary of the method: as §1
# [22] = molecular target: Gal4S6S(b1-4)GlcNAc
# Summary of the method: as §1
# [23] = molecular target: Gal6S(b1-3)GlcNAc
# Summary of the method: as §1
# [24] = molecular target: GalNAc3S(b1-4)[Fuc(a1-3)]GlcNAc
# Summary of the method: as §1
# [25] = molecular target: Glc(a1-4)Glc
# Summary of the method: as §1
# [26] = molecular target: Glc(a1-4)Glc(a1-4)Glc(a1-4)Glc
# Summary of the method: as §1
# [27] = molecular target: GlcA(b1-3)GlcNAc
# Summary of the method: as §1
# [28] = molecular target: GlcNAc(a1-3)Gal(b1-4)GlcNAc
# Summary of the method: as §1
# [29] = molecular target: GlcNAc(b1-2)[GlcNAc(b1-6)]Man(a1-6)[GlcNAc(b1-2)Man(a1-3)]Man(b1-4)GlcNAc(b1-4)[Fuc(a1-6)]GlcNAc
# Summary of the method: as §1
# [30] = molecular target: GlcNAc(b1-2)[GlcNAc(b1-6)]Man(a1-6)[GlcNAc(b1-4)][GlcNAc(b1-2)Man(a1-3)]Man(b1-4)GlcNAc(b1-4)GlcNAc
# Summary of the method: as §1
# [31] = molecular target: GlcNAc(b1-3)Gal
# Summary of the method: as §1
# [32] = molecular target: GlcNAc(b1-3)[GlcNAc(b1-6)]GalNAc
# Summary of the method: as §1
# [33] = molecular target: GlcNAc(b1-4)GlcNAc(b1-4)GlcNAc
# Summary of the method: as §1
# [34] = molecular target: GlcNAc(b1-4)GlcNAc(b1-4)GlcNAc(b1-4)GlcNAc(b1-4)GlcNAc
# Summary of the method: as §1
# [35] = molecular target: GlcNAc(b1-6)Gal(b1-4)GlcNAc
# Summary of the method: as §1
# [36] = molecular target: GlcNAc(b1-6)GalNAc
# Summary of the method: as §1
# [37] = molecular target: MurNAc(b1-4)GlcNAc
# Summary of the method: as §1
# [38] = molecular target: Neu5Ac(a2-3)Gal(b1-3)GlcNAc(b1-2)Man(a1-3)[Neu5Ac(a2-3)Gal(b1-3)GlcNAc(b1-2)Man(a1-6)]Man(b1-4)GlcNAc(b1-4)GlcNAc
# Summary of the method: as §1
# [39] = molecular target: Neu5Ac(a2-3)Gal(b1-3)GlcNAc6S
# Summary of the method: as §1
# [40] = molecular target: Neu5Ac(a2-3)Gal(b1-3)]Neu5Ac(a2-3)Gal(b1-4)]GlcNAc
# Summary of the method: as §1
# [41] = molecular target: Neu5Ac(a2-3)Gal(b1-4)[Fuc(a1-3)]GlcNAc(b1-3)Gal(b1-4)GlcNAc
# Summary of the method: as §1
# [42] = molecular target: Neu5Ac(a2-3)Gal(b1-4)[Fuc(a1-3)]GlcNAc(b1-6)[Gal(b1-3)]GalNAc
# Summary of the method: as §1
# [43] = molecular target: Neu5Ac(a2-3)Gal(b1-4)[Fuc(a1-3)]GlcNAc(b1-6)[Neu5Ac(a2-3)Gal(b1-3)]GalNAc
# Summary of the method: as §1
# [44] = molecular target: Neu5Ac(a2-6)Gal(b1-4)GlcNAc(b1-2)[Neu5Ac(a2-6)Gal(b1-4)GlcNAc(b1-4)]Man(a1-3)[GlcNAc(b1-4)][Neu5Ac(a2-6)Gal(b1-4)GlcNAc(b1-2)[Neu5Ac(a2-6)Gal(b1-4)GlcNAc(b1-6)]Man(a1-6)]Man(b1-4)GlcNAc(b1-4)GlcNAc
# Summary of the method: as §1
# [45] = molecular target: Neu5Ac(a2-6)Gal(b1-4)GlcNAc(b1-2)[Neu5Ac(a2-6)Gal(b1-4)GlcNAc(b1-6)]Man(a1-6)[Neu5Ac(a2-6)Gal(b1-4)GlcNAc(b1-2)Man(a1-3)][GlcNAc(b1-4)]Man(b1-4)GlcNAc(b1-4)GlcNAc
# Summary of the method: as §1
# [46] = molecular target: Neu5Ac(b2-6)GalNAc
# Summary of the method: as §1
# [47] = molecular target: Neu5Gc(a2-3)Gal(b1-3)GlcNAc
# Summary of the method: as §1
# [48] = molecular target: Neu5Gc(a2-8)Neu5Ac(a2-3)Gal(b1-4)GlcNAc
# Summary of the method: as §1
binder,measurement,setting,value
B1,glycan array binding signal (z-score),[1],2.82
same,glycan array binding signal (z-score),[2],-0.654
same,glycan array binding signal (z-score),[3],-0.203
same,glycan array binding signal (z-score),[4],0.002
same,glycan array binding signal (z-score),[5],0.252
same,glycan array binding signal (z-score),[6],2.34
same,glycan array binding signal (z-score),[7],1.04
same,glycan array binding signal (z-score),[8],2.14
same,glycan array binding signal (z-score),[9],-0.304
same,glycan array binding signal (z-score),[10],0.415
same,glycan array binding signal (z-score),[11],-0.533
same,glycan array binding signal (z-score),[12],15
same,glycan array binding signal (z-score),[13],-0.195
same,glycan array binding signal (z-score),[14],0.072
same,glycan array binding signal (z-score),[15],2.91
same,glycan array binding signal (z-score),[16],2.41
same,glycan array binding signal (z-score),[17],5.6
same,glycan array binding signal (z-score),[18],4.38
same,glycan array binding signal (z-score),[19],1.03
same,glycan array binding signal (z-score),[20],2.33
same,glycan array binding signal (z-score),[21],-0.233
same,glycan array binding signal (z-score),[22],-0.366
same,glycan array binding signal (z-score),[23],0.304
same,glycan array binding signal (z-score),[24],0.766
same,glycan array binding signal (z-score),[25],0.352
same,glycan array binding signal (z-score),[26],-0.56
same,glycan array binding signal (z-score),[27],0.759
same,glycan array binding signal (z-score),[28],0.052
same,glycan array binding signal (z-score),[29],-0.137
same,glycan array binding signal (z-score),[30],-0.848
same,glycan array binding signal (z-score),[31],-0.639
same,glycan array binding signal (z-score),[32],-0.235
same,glycan array binding signal (z-score),[33],-0.565
same,glycan array binding signal (z-score),[34],-0.631
same,glycan array binding signal (z-score),[35],-0.045
same,glycan array binding signal (z-score),[36],-0.262
same,glycan array binding signal (z-score),[37],5.14
same,glycan array binding signal (z-score),[38],0.345
same,glycan array binding signal (z-score),[39],-0.618
same,glycan array binding signal (z-score),[40],-1.05
same,glycan array binding signal (z-score),[41],0.071
same,glycan array binding signal (z-score),[42],3.7
same,glycan array binding signal (z-score),[43],0.371
same,glycan array binding signal (z-score),[44],2.36
same,glycan array binding signal (z-score),[45],-0.36
same,glycan array binding signal (z-score),[46],-0.769
same,glycan array binding signal (z-score),[47],-0.531
same,glycan array binding signal (z-score),[48],-0.771
